Assay results taken from the supplement of paper PMC6555819.

How the values were obtained:
Test in all cases: PBM binding z-score (relative to random genomic background probes); higher = stronger binding; sequences stand for … in GC…GCGATTGACAGCGTAGAATGAAGG
[1] = system: FXR:RXRa (NR concentration 270 nM, RXRa partner concentration 90 nM)
In short: (§1)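 Probes were double-stranded and carried 34-nt variable regions with direct-repeat seeds, single-nucleotide variants, half-site ablations and random human genomic background sequences, printed on custom Agilent 4×180K protein-binding microarrays. Arrays were incubated 1 h with ligand-free nuclear receptor dimers in PBS pH 7.4, 2% milk, 0.02% Triton X-100, 1 mM DTT, 0.2 mg/mL BSA and 0.4 mg/ml salmon testes DNA. Antibodies against each partner (one per run) detected binding, and scanned fluorescence was regression-normalized. Binding z-scores use the random background probes as reference.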

[2] = system: LXRa:RXRa (NR concentration 270 nM, RXRa partner concentration 90 nM)
In short: as §1

[3] = system: LXRa homodimer (NR concentration 270 nM)
In short: as §1

[4] = system: LXRb:RXRa (NR concentration 270 nM, RXRa partner concentration 90 nM)
In short: as §1

[5] = system: LXRb homodimer (NR concentration 270 nM)
In short: as §1

[6] = system: PPARa:RXRa (NR concentration 270 nM, RXRa partner concentration 90 nM)
In short: as §1

[7] = system: PPARg:RXRa 270nM:90nM, anti-RXR (NR concentration 270 nM, RXRa partner concentration 90 nM)
In short: as §1

[8] = system: PPARg:RXRa 30nM:10nM, anti-RXR (NR concentration 30 nM, RXRa partner concentration 10 nM)
In short: as §1

[9] = system: PPARg:RXRa 90nM:30nM, anti-RXR (NR concentration 90 nM, RXRa partner concentration 30 nM)
In short: as §1

[10] = system: PPARg:RXRa DBDmut IVT, anti-RXR (DBD mutation: RXRa K156A/R161A, NR concentration 270 nM, RXRa partner concentration 90 nM)
In short: as §1

[11] = system: PPARg:RXRa IVT, anti-PPARg (NR concentration 270 nM, RXRa partner concentration 90 nM)
In short: as §1

[12] = system: PPARg DBDmut:RXRa IVT, anti-PPARg (DBD mutation: PPARg1 K132A/R137A, NR concentration 270 nM, RXRa partner concentration 90 nM)
In short: as §1

[13] = system: PPARg DBDmut IVT, anti-PPARg (DBD mutation: PPARg1 K132A/R137A, NR concentration 270 nM)
In short: as §1

[14] = system: PPARg homodimer (NR concentration 180 nM)
In short: as §1

[15] = system: PXR:RXRa (NR concentration 270 nM, RXRa partner concentration 90 nM)
In short: as §1

[16] = system: PXR homodimer (NR concentration 270 nM)
In short: as §1

[17] = system: RARa:RXR (NR concentration 270 nM, RXRa partner concentration 90 nM)
In short: as §1

[18] = system: RARa homodimer (NR concentration 270 nM)
In short: as §1

[19] = system: RARb:RXRa (NR concentration 270 nM, RXRa partner concentration 90 nM)
In short: as §1

[20] = system: PPARg:RXRa (NR concentration 180 nM, RXRa partner concentration 90 nM)
In short: as §1

Row | Sequence | PBM binding z-score [1] | PBM binding z-score [2] | PBM binding z-score [3] | PBM binding z-score [4] | PBM binding z-score [5] | PBM binding z-score [6] | PBM binding z-score [7] | PBM binding z-score [8] | PBM binding z-score [9] | PBM binding z-score [10] | PBM binding z-score [11] | PBM binding z-score [12] | PBM binding z-score [13] | PBM binding z-score [14] | PBM binding z-score [15] | PBM binding z-score [16] | PBM binding z-score [17] | PBM binding z-score [18] | PBM binding z-score [19] | PBM binding z-score [20]
1 | ACTCGGAGGACAGAGGTCAGAGCTACGCCAGTGA | 2.85 | 3.27 | 0.56 | 2.62 | -0.0333 | 3.83 | 4.96 | 2.62 | 4.8 | 0.205 | 2.43 | -0.153 | -0.704 | 1.89 | 3.17 | 0.328 | 3.9 | 0.568 | 3.57 | –
2 | CCTAGTGGGCCAAAGGTCATTGATTCCAATGCTC | 5.47 | 5.18 | 3.76 | 5.23 | 0.768 | 6.76 | 10.7 | 13.5 | 12.9 | 5.71 | 7.73 | 2 | 0.985 | 7.49 | 5.83 | 3.2 | – | 3.01 | 4.62 | –
3 | ACTCGGAGGGCAAAGGTCAGAGCTACGCCAGTGA | 5.79 | 5.11 | 1.08 | 4.14 | -0.447 | 6.1 | 8.48 | 8.91 | 9.51 | 2.2 | 4.71 | -0.0277 | -0.839 | 5.97 | 5.61 | 0.191 | – | 0.823 | 4.93 | –
4 | CCTACTGGGCCAAAAAGGCCATTGATGCCGATAA | -0.133 | -0.247 | -0.15 | -0.244 | -1.1 | 0.629 | 0.7 | -0.443 | 0.151 | 2.77 | 2.4 | 0.199 | -0.751 | 0.287 | – | -0.211 | -0.0899 | -0.317 | 0.816 | –
5 | ACTAGCAGGTCAAGGGTCACTCAAGATTAGTCCG | 6.89 | 5.73 | 2.16 | 4.88 | 0.671 | 6.3 | 9.23 | 8.21 | 10.3 | 4.43 | 6.12 | 1.23 | 1.92 | 3.91 | 5.82 | 0.469 | – | 1.38 | 4.86 | –
6 | ACTTGGAGGACAAAGGTCAGAGCTACGCCAGTGA | 4.75 | 4.49 | 1.97 | 3.58 | 0.676 | 5.71 | 9.07 | 8.21 | 10.6 | 2.6 | 5.22 | 1.39 | 1.18 | 4.64 | 4.33 | 0.449 | 5.83 | 2.6 | 4.72 | –
7 | AGTCAAATTTCACTAGGTAACGTAAGATTCAGCT | -0.177 | -0.14 | -0.0488 | 0.0425 | 0.175 | – | 0.334 | 0.197 | -0.0408 | 1.53 | 2.38 | 0.835 | 0.824 | 0.334 | 0.334 | -0.0218 | 0.0458 | 1.44 | – | 0.5
8 | CGAACTAGGTCAAAGGCCAGTGAAAGGCGACGTA | 4.37 | 2.92 | -0.479 | 1.81 | -0.821 | 5.83 | 9.43 | 9.62 | 10.3 | 7.82 | 8.38 | – | 0.408 | 1.42 | 1.79 | -0.54 | 3.18 | -0.426 | 3.87 | –
9 | TATACAGGGTCAAAGGGCAGAGTACGAATGTCGA | 7.38 | 6.55 | 3.16 | 5.44 | 3.33 | 6.52 | 8.53 | 7.25 | 8.56 | 2.92 | 5.52 | 3.49 | 2.57 | 2.97 | 5.21 | 1.62 | – | 1.6 | 4.84 | –
10 | TCTAGTAGGTCACGGAGGTCACACACGACGGGTA | 7.27 | 6.42 | 5.23 | 5.56 | 1.44 | 6.41 | 8.31 | 6.89 | 8.04 | 7.04 | 8.61 | 4.06 | 4.54 | 5.46 | – | 7.52 | – | 1.12 | – | –
11 | GATACAGGGTCAGCTAGAGGTCAGAGTATGGAAA | 6 | 5.81 | 3.45 | 4.98 | 0.386 | 5.57 | 5.22 | 1.99 | 3.52 | 1.65 | 3.52 | 0.365 | -0.0888 | 6.51 | 5.99 | 1.34 | – | 1.59 | 5.32 | –
12 | AGTCAAAGTTCAGTAGGTAACGTAAGATTCAGCT | 2.64 | 3.04 | 1.6 | 1.67 | 0.481 | – | 5.2 | 2.18 | 4.2 | 2.06 | 4.51 | 0.804 | 1.29 | 1.65 | 2.51 | 1.37 | 1.49 | 0.822 | 4.13 | 5.39
13 | ACTTACGGGTCAACGAAGTTATAGCACGCGTATA | 6.23 | 4.01 | 0.164 | 3.62 | 0.73 | 5.47 | 4.81 | 1.85 | 3.63 | 2.94 | 3.94 | 2.05 | 3.18 | 2.32 | 3.73 | 0.0102 | 4.15 | 0.443 | 4.15 | –
14 | ATCTCTAGGTTAAAGTTCAGTGAATCCCGAGGAT | 2.96 | 3.76 | 3.34 | 2.61 | 1.62 | 5.59 | 8.62 | 8.86 | 9.27 | 4.45 | 5.47 | 1.98 | 1.29 | 2.11 | – | 1.85 | 3.99 | 1.65 | 3.28 | –
15 | CCTACTGGGCCAAGGTCATAGATCAGTCAAAGCA | 2.72 | 2.93 | 0.673 | 2.72 | -0.469 | 4.19 | 4.41 | 2.23 | 3.84 | 3.5 | 4.88 | 0.145 | -0.588 | 2.21 | 3.28 | 0.536 | 4.12 | 0.339 | 3.23 | –
16 | TCTGCTAGGTCAACGATGGTCAGCGAATCTGCTA | 3.19 | 2.8 | -0.293 | 1.24 | -0.382 | – | 3.03 | 1.79 | 2.4 | 4.02 | 4.01 | 0.33 | -0.3 | 0.458 | 1.44 | -0.999 | 2.26 | -0.808 | 4.11 | 2.51
